Measured values from PubChem BioAssay.
Inconclusive results are not listed. Active and inactive are the calls of the source.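 Rule for the calls, unless noted: active = viability at or below 30% in both replicate assays; inconclusive = viability at or below 30% in just one of the two assays; inactive = the rest.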

Legend:
[1] = reducers of endogenous Her2 protein level, primary screen, SKBR3 breast tumor cells, AlphaScreen, ATP viability (AID 461;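 active = Her2 level under about 52% in both replicate screens, with viability over 70% of control, limit read from the data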;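 for Her2 level: lower value means less Her2 protein in the cells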;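 for viability: percent of carrier control wells set as 100% viability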); conditions: 18-24 h, measured here: SKBR3 viability, ATP luminescence, at 10 µM
[2] = target: Receptor tyrosine-protein kinase erbB-2 (Homo sapiens) (UniProt P04626); assay: as above; conditions: 18-24 h, at 10 µM, stronger effect = lower value
[3] = SK-BR-3 cell growth inhibitors, pilot screen, 24 h, human (AID 572;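 active = viability at or below 10% of carrier control in both of two separate runs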;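 note: compound exposure lasted between 18 and 24 h rather than exactly 24 h; 100% = carrier-treated control wells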); conditions: SK-BR-3 viability, CellTiter-Glo luminescence, at 10 µM, stronger effect = lower value
[4] = HUVEC growth inhibition – cell-based, human, primary screen (AID 575); conditions: HUVEC proliferation, CellTiter-Glo luminescence, 72 h; at 10 µM; stronger effect = lower value;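 note: 100% = median of untreated cell wells with 0.1% DMSO on each plate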
[5] = growth inhibitors of H69AR lung tumor, primary screen, human, duplicate replicates (AID 580;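 active = viability at or under a set limit in both replicates, limit being median viability minus 3 SD, cut at about 48% in these data, passing the limit was not always enough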;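 note: 100% = mean luminescence of untreated wells and 0% = no signal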); conditions: H69AR lung tumor cells viability, ATP luminescence, 72 h; at 10 µM; stronger effect = lower value
[6] = reversal of MRP1-mediated doxorubicin resistance, pilot screen, H69AR cells, doxorubicin co-treatment (AID 601;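 active = viability loss from added drug above about 55%, and viability with drug at most 40%, in both replicates, limit read from the data, passing the limit was not always enough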); conditions: CellTiter-Glo, 72 h, at 10 µM; for differential viability (reversal): stronger effect = higher value
[7] = 384-well plate pilot, post-Golgi transport modulator project, inhibition of yeast transport mutant growth (AID 636; in the data active = inhibition above about 31%); conditions: absorbance 615 nm, about 18 h, stronger effect = higher value
[8] = growth suppression of yeast trafficking mutant, preliminary HTS, modulators of trafficking downstream of Golgi apparatus project, 1536-format plate, OD 615 nm (AID 637; in the data active = inhibition above about 30%); conditions: yeast transport mutant growth, absorbance 615 nm, 18 h; stronger effect = higher value
[9] = OD615 S. cerevisiae growth inhibition, permissive medium, pilot counter-assay, permissive growth control for S. cerevisiae lifespan shortening project (AID 705;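 active = growth inhibition above 25% in both replicates, a cutoff set 3 SD above the mean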); conditions: OD615, 24 h, at 10 µM, stronger effect = higher value
[10] = Restrictive medium S. cerevisiae growth inhibition, OD615, pilot screen of yeast lifespan reduction project, restrictive growth control (AID 706;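 active = growth inhibition above a set limit, 3 SD over mean compound inhibition, in both replicates, cut at about 43% in these data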;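 note: modified DeaD lifespan yeast strain shifted to restrictive glucose medium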); conditions: OD615, 48 h, at 10 µM, stronger effect = higher value
[11] = viability gain of MRP-1-high H69AR cells under doxorubicin, pilot screen, MRP-1 activator project, CellTiter-Glo, duplicate (AID 807;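 active = viability increase at or above a cutoff of the median across tested compounds plus 3 SD, cut at about 8.5% in these data, passing the limit was not always enough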;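 note: compound pretreatment 18-22 h then 72 h combined with doxorubicin; 0% = doxorubicin alone and 100% = vehicle without doxorubicin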); conditions: H69AR viability with doxorubicin, CellTiter-Glo luminescence; at 10 µM; stronger effect = higher value
[12] = growth suppression of beta-catenin knockout HCT116, pilot screen, human colon tumor cells (AID 823;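 active = cell viability at or below a set limit in both duplicate runs, the limit being the all-compound median minus 4 SD, cut at about 23% in these data, passing the limit was not always enough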;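 note: 0% = wells killed by 20 µM Hyamine and 100% = untreated DMSO cell wells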); conditions: CellTiter-Glo, 60 h, at 10 µM, stronger effect = lower value
[13] = growth suppression of PTEN-deleted HCT116, pilot screen, cell-based, HCT116 clonal line, CellTiter-Glo (AID 824;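 active = viability at or below 27.92% in each of two runs, the all-compound median minus 4 SD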;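 note: 0% = 20 µM Hyamine control and 100% = vehicle cell control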); conditions: 60 h, at 10 µM, stronger effect = lower value
[14] = inhibitors of the yeast RAM network, pilot screen, dse1pr::URA3 reporter, 5-FOA selection (AID 869;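 active = inhibition over a set limit, the all-compound mean plus 3 SD, in both replicate runs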;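 note: 0% = DMSO wells with no growth and 100% = 10 µM 1-NA-PP1 with full growth; RAM network block rescues cells from 5-FOA so hits raise OD615 growth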); conditions: S. cerevisiae dse1pr::URA3 5-FOA growth, OD615, 2 d; at 10 µM; stronger effect = higher value; strain carries analog-sensitive mutant Cbk1 kinase
[15] = RAM signaling pathway blockade in yeast – S. cerevisiae, Pdr1DBD-CYC8 efflux-inhibited sensitized strain, primary screen (AID 1298;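 active = RAM network inhibition above 8.4% in each of two replicates, 3 SD over the compound average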;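 note: 0% = DMSO untreated cells without growth and 100% = 10 µM 1-NA-PP1 full growth; higher means more yeast growth rescued from 5-FOA killing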); conditions: S. cerevisiae cbk1-as DSE1-URA3 strain, 5-FOA growth OD615, 2 d; at 50 µM; stronger effect = higher value
[16] = H69AR cells + 2 uM doxorubicin, measured here: viability with 2 uM doxorubicin, stronger effect = lower value
[17] = H69AR cells, compound alone cytotoxicity

Chain of Receptor tyrosine-protein kinase erbB-2 (Homo sapiens) (P04626 whole entry, looked up): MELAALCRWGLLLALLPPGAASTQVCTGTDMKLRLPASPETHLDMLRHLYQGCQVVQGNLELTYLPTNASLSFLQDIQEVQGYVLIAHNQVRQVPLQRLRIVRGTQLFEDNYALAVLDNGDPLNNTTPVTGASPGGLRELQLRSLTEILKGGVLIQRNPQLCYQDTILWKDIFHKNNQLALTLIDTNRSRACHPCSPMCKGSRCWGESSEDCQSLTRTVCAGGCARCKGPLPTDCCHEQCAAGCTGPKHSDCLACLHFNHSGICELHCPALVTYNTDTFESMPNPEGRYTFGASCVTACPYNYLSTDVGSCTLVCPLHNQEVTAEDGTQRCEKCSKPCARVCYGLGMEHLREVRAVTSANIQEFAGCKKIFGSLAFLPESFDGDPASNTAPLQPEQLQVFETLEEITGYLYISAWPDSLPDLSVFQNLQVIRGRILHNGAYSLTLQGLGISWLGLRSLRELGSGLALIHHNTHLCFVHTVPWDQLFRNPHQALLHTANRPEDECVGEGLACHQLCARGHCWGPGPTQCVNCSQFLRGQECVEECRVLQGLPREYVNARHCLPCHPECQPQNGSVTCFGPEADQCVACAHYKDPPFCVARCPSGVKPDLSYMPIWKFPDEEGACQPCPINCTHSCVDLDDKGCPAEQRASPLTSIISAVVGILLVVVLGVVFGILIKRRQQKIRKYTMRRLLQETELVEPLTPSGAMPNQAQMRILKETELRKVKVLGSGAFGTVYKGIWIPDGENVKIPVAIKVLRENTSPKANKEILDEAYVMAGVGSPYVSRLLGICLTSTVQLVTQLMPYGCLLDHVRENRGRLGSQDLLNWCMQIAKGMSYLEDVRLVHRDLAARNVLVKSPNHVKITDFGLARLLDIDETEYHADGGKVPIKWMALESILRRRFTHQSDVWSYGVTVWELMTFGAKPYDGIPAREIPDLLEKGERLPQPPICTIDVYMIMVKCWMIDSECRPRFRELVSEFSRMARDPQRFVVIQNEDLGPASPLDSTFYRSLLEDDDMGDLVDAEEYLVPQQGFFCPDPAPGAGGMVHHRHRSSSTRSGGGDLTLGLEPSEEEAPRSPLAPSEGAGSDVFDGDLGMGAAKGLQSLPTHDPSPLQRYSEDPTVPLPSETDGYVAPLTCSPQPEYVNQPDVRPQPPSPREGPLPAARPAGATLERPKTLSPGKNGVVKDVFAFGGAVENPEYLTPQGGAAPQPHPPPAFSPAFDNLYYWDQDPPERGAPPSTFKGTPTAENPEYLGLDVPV

Row | SMILES | viability [1] [%] | Her2 level [2] | viability [3] | viability [4] | viability [5] | differential viability (reversal) ([6]; H69AR cells + 2 uM doxorubicin) | viability [6, 16] [%] | viability [6, 17] [%] | inhibition [7] | inhibition [8] | growth inhibition [9] | growth inhibition [10] | viability increase [11] | viability [12] | viability [13] | inhibition [14] | RAM network inhibition [15]
1 | CC1=C(C(=O)Nc2ccc(F)cc2)C(c2cccc(C)c2)n2nc(CCCO)nc2N1 (stereo not drawn) | 87.5 | 91.5% (inactive) | 87.5% (inactive) | 79% (inactive) | 94% (inactive) | 1.5% (inactive) | 92.5 | 94 | -3.73% (inactive) | -2.83% (inactive) | -1.56% (inactive) | -3% (inactive) | -0.66% (inactive) | 98.2% (inactive) | 100% (inactive) | -0.19% (inactive) | 1.3% (inactive)
2 | CCN(CC)C(=O)Oc1ccccc1NC(C)=O | 102 | 92% (inactive) | 102% (inactive) | 107% (inactive) | 90.5% (inactive) | -0.19% (inactive) | 90.7 | 90.5 | -5.14% (inactive) | -3% (inactive) | 1.79% (inactive) | -2.54% (inactive) | -0.54% (inactive) | 92.2% (inactive) | 96.1% (inactive) | 0.84% (inactive) | -0.6% (inactive)
3 | CCC(Oc1ccccc1)C(=O)Nc1ccccc1OC (stereo not drawn) | 86 | 72.5% (inactive) | 86% (inactive) | 99.4% (inactive) | 97.4% (inactive) | 12.6% (inactive) | 84.8 | 97.4 | -6.35% (inactive) | 3.61% (inactive) | -1.92% (inactive) | 8.91% (inactive) | -3.52% (inactive) | 90% (inactive) | 87% (inactive) | 1.94% (inactive) | 5.73% (inactive)
4 | CCc1nc2sc(C)c(C)c2c(=O)n1CCO | 106 | 85% (inactive) | 106% (inactive) | 104% (inactive) | 94.7% (inactive) | 4.12% (inactive) | 90.6 | 94.7 | -6.23% (inactive) | -3.67% (inactive) | -1.03% (inactive) | 0.805% (inactive) | -1.82% (inactive) | 104% (inactive) | 102% (inactive) | 0.35% (inactive) | 2.87% (inactive)
5 | CCOC(=O)N1CCC(c2cc(=O)n3[nH]cc(C(=O)OC)c3n2)CC1 | 94.5 | 101% (inactive) | 94.5% (inactive) | 92.1% (inactive) | 92.2% (inactive) | 9.5% (inactive) | 82.7 | 92.2 | -4% (inactive) | 0.83% (inactive) | 2.45% (inactive) | 9.29% (inactive) | -0.6% (inactive) | 88.8% (inactive) | 101% (inactive) | 0.045% (inactive) | 0.56% (inactive)
6 | Cc1cccc(N2CCN(C(=O)c3cc4ccccc4oc3=O)CC2)c1C | 90.5 | 116% (inactive) | 90.5% (inactive) | 98.6% (inactive) | 100% (inactive) | 8.08% (inactive) | 92 | 100 | -6.53% (inactive) | -7.67% (inactive) | -4.18% (inactive) | -0.595% (inactive) | 1.65% (inactive) | 88.5% (inactive) | 94.3% (inactive) | 0.78% (inactive) | -1.13% (inactive)
7 | S=c1[nH]nc(-c2ccccc2)n1C1C=CCCC1 (stereo not drawn) | 95.5 | 104% (inactive) | 95.5% (inactive) | 97.4% (inactive) | 85% (inactive) | 0.65% (inactive) | 84.4 | 85 | 1.56% (inactive) | -6.33% (inactive) | 2.92% (inactive) | -1.09% (inactive) | -1.61% (inactive) | 102% (inactive) | 101% (inactive) | 1.67% (inactive) | 2.63% (inactive)
8 | Cc1cccc(CN2CCC(CNC(=O)C3CCCN(S(=O)(=O)c4cnc[nH]4)C3)CC2)c1 (stereo not drawn) | 98 | 95.5% (inactive) | 98% (inactive) | 98.8% (inactive) | 89.8% (inactive) | 2.14% (inactive) | 87.6 | 89.8 | -5.2% (inactive) | -0.66% (inactive) | -0.3% (inactive) | -2.77% (inactive) | 0.07% (inactive) | 101% (inactive) | 106% (inactive) | 1.33% (inactive) | 4.03% (inactive)
9 | O=C(c1cnc2n(c1=O)CCS2)N1CCc2ccccc21 | 99.5 | 83% (inactive) | 99.5% (inactive) | 96% (inactive) | 101% (inactive) | 3.18% (inactive) | 98.1 | 101 | -2.13% (inactive) | 0.16% (inactive) | -3.25% (inactive) | -7.63% (inactive) | 0.01% (inactive) | 97% (inactive) | 102% (inactive) | 1.24% (inactive) | -0.32% (inactive)
10 | Cc1nc2ccccc2c2oc(C(=O)NCCCN3CCCC3=O)cc12 | 91 | 97.5% (inactive) | 91% (inactive) | 84.3% (inactive) | 91.8% (inactive) | 13.9% (inactive) | 77.9 | 91.8 | -5.73% (inactive) | -2.62% (inactive) | -0.475% (inactive) | -1.4% (inactive) | -1.47% (inactive) | 94.5% (inactive) | 96.8% (inactive) | 1.9% (inactive) | 6.62% (inactive)
11 | O=C(Oc1ccc2ccc(OC(=O)N3CCOCC3)cc2c1)N1CCOCC1 | 96.5 | 96% (inactive) | 96.5% (inactive) | 108% (inactive) | 84% (inactive) | -5.42% (inactive) | 89.5 | 84 | -0.13% (inactive) | -2.5% (inactive) | -14.7% (inactive) | -15.1% (inactive) | 1.51% (inactive) | 92.2% (inactive) | 87.7% (inactive) | 1.12% (inactive) | 4.57% (inactive)
12 | CCOC(=O)N1CCC(NC(=O)CN2C(=O)CCSc3ccccc32)CC1 | 96.5 | 97.5% (inactive) | 96.5% (inactive) | 87.5% (inactive) | 93.1% (inactive) | -3.45% (inactive) | 96.6 | 93.1 | -1.87% (inactive) | -1.15% (inactive) | 5.44% (inactive) | -4.73% (inactive) | 1.02% (inactive) | 106% (inactive) | 101% (inactive) | 2.65% (inactive) | -0.42% (inactive)
13 | COc1ccc(OC)c(C2=NOC(C(=O)Nc3c(C)n(C)n(-c4ccccc4)c3=O)C2)c1 (stereo not drawn) | 88.5 | 96% (inactive) | 88.5% (inactive) | 84.6% (inactive) | 95.3% (inactive) | 8.86% (inactive) | 86.5 | 95.3 | -2.93% (inactive) | -7.54% (inactive) | -11.8% (inactive) | -24% (inactive) | -0.56% (inactive) | 99.4% (inactive) | 107% (inactive) | 0.74% (inactive) | 3.94% (inactive)
14 | Cc1noc(/C=C/N(C)C)c1S(=O)(=O)N1CCCC(C(=O)N2CCc3ccccc32)C1 (stereo not drawn) | 104 | 99% (inactive) | 104% (inactive) | 86.3% (inactive) | 89.2% (inactive) | -5.5% (inactive) | 94.7 | 89.2 | -5.2% (inactive) | -0.33% (inactive) | 5.67% (inactive) | -0.63% (inactive) | -0.98% (inactive) | 103% (inactive) | 109% (inactive) | 1.35% (inactive) | 4.08% (inactive)
15 | CN(CCCNC(=O)c1cn(C)c2ccc(S(=O)(=O)N(C)C)cc2c1=O)c1ccccc1 | 85.5 | 90% (inactive) | 85.5% (inactive) | 98.3% (inactive) | 87.7% (inactive) | 17.1% (inactive) | 70.6 | 87.7 | 0.38% (inactive) | -1% (inactive) | 1.83% (inactive) | -0.125% (inactive) | -3.8% (inactive) | 94.8% (inactive) | 85% (inactive) | 0.395% (inactive) | 7.85% (inactive)
16 | CCc1ccc(N2CC34C=CC(O3)C(C(=O)OC)C4C2=O)cc1 (stereo not drawn) | 102 | 104% (inactive) | 102% (inactive) | 96.7% (inactive) | 94.2% (inactive) | 12% (inactive) | 82.2 | 94.2 | -2.8% (inactive) | -1.17% (inactive) | -6.25% (inactive) | 3.24% (inactive) | 0.55% (inactive) | 102% (inactive) | 99.7% (inactive) | 0.255% (inactive) | 0.11% (inactive)
17 | COc1ccc(CN2C(=O)CN=C2Nc2ccc(C)cc2C)cc1 | 85 | 91% (inactive) | 85% (inactive) | 103% (inactive) | 84.9% (inactive) | 7.04% (inactive) | 77.8 | 84.9 | -3.82% (inactive) | -0.73% (inactive) | -7.07% (inactive) | -12.2% (inactive) | -1.49% (inactive) | 101% (inactive) | 89.4% (inactive) | 3.82% (inactive) | 5.11% (inactive)
18 | COc1ccc(-c2nc(C)c(C(C)=O)n2O)cc1OC | 89 | 112% (inactive) | 89% (inactive) | 91% (inactive) | 94.9% (inactive) | 9.6% (inactive) | 85.3 | 94.9 | -2.05% (inactive) | -8.33% (inactive) | -5.41% (inactive) | 6.06% (inactive) | -1.91% (inactive) | 96.5% (inactive) | 90.1% (inactive) | 1.42% (inactive) | 2.4% (inactive)
19 | CN(C)S(=O)(=O)c1ccc2c(c1)c(=O)c(C(=O)NCCCN1CCCCCC1)cn2C | 110 | 105% (inactive) | 110% (inactive) | 90.7% (inactive) | 102% (inactive) | -4.19% (inactive) | 106 | 102 | -1.03% (inactive) | -7.83% (inactive) | 9.68% (inactive) | 8.09% (inactive) | -1.28% (inactive) | 103% (inactive) | 99.5% (inactive) | 0.785% (inactive) | 0.76% (inactive)
